The text below walks through data of PubChem BioAssay (EPA / NIEHS).

SMILES strings stand for the structures. The source made the active and inactive calls. Rule for the calls: active = hit-call score of the fitted dose curve at least 0.9, where 1 is the maximum; inactive = score below 0.9.

Assay [1] can be described thus: ATG_CRE_CIS: Attagene CIS-FACTORIAL HepG2 Assay for human cAMP Responsive Element (CRE) binding protein 3 (AID 2282926). The settings on record: HepG2 CRE cis-reporter, Attagene multiplexed mRNA; actives raise or lower the signal. In outline: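 Liver-derived HepG2, transfected with a CRE-containing reporter panel, exposed 24 h; transcript levels sized and quantified by capillary electrophoresis of labelled amplicons; signal changes either way referenced to vehicle.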

Assay [2] has as its target CCAAT/enhancer-binding protein beta (Homo sapiens) (UniProt P17676). The assay can be described thus: ATG_C_EBP_CIS: Attagene CIS-FACTORIAL HepG2 Assay for human CCAAT/Enhancer Binding Protein (C/EBP) beta (AID 2282927). The settings on record: HepG2 Attagene cis-factorial transcription factor reporter; actives raise or lower the signal. In outline:
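Transiently transfected HepG2 (MRTU library, endogenous TF-driven promoters); 24 h dosing; total RNA → oligo(dT) RT → PCR → 6-FAM primer extension → HpaI digest → CE; fit bidirectionally vs DMSO.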

The nature of assay [3]: ATG_CMV_CIS: Attagene CIS-FACTORIAL HepG2 Assay for human CMV (Internal Marker) (AID 2282928).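 Note: endpoint acts as a background internal control marker rather than a target.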 The settings on record: HepG2 CMV promoter reporter, transcription factor profiling; actives raise or lower the signal. In outline:
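Bidirectional fits against DMSO are applied to reporter mRNA, read by RT-PCR with capillary electrophoresis, from HepG2 cells exposed 24 h. The endpoint serves as an internal CMV background marker within the cis-factorial reporter panel.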

The target in assay [4] is Aryl hydrocarbon receptor (Homo sapiens) (UniProt P35869). Kind of assay: ATG_Ahr_CIS: Attagene CIS-FACTORIAL HepG2 Assay for human Aryl Hydrocarbon Receptor (Ahr) (AID 2282930). The note with it: HepG2 AhR cis-factorial reporter transcription; actives raise or lower the signal. In outline:
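Read-out: reporter mRNA quantified by RT-PCR with fluorescent primer extension and capillary electrophoresis. Human HepG2 liver cells carried transfected cis-promoter reporter units and were exposed to chemical for 24 h; gain or loss fitted relative to DMSO.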

The nature of assay [5]: ATG_AP_2_CIS: Attagene CIS-FACTORIAL HepG2 Assay for human Activator Protein 2 (AP-2) (AID 2282932). The note with it: HepG2 AP-2 cis-reporter, Attagene transcription factor profiling; actives raise or lower the signal. In a few lines:
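Read-out: fluorescent reporter mRNA via RT-PCR and capillary electrophoresis, 24 h post-dose in transiently transfected HepG2. Endogenous factors drive cis-promoter reporters; gain or loss of signal fitted bidirectionally against DMSO.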

The target of assay [6] is Retinoic acid receptor alpha (Homo sapiens) (UniProt P10276). The assay can be described thus: ATG_DR5_RAR_CIS: Attagene CIS-FACTORIAL HepG2 Assay for human Retinoic Acid Receptor Alpha (RARE), DR5 submotif (AID 2282934).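 For AC50: reporter responds to endogenous RAR alpha beta and gamma in HepG2 not RARA alone.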 The note with it: HepG2 Attagene cis-factorial RARE DR5 reporter, mRNA; actives raise or lower the signal. In outline: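 Read-out: DR5-driven reporter transcript measured by RT-PCR, 6-FAM primer extension, HpaI digest and capillary electrophoresis. Human HepG2 liver cells carry transiently transfected cis-element reporter constructs; dosing lasts 24 h. Gain or loss of signal fitted against DMSO baseline.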
Sequence of Retinoic acid receptor alpha (Homo sapiens) (P10276 whole entry, looked up): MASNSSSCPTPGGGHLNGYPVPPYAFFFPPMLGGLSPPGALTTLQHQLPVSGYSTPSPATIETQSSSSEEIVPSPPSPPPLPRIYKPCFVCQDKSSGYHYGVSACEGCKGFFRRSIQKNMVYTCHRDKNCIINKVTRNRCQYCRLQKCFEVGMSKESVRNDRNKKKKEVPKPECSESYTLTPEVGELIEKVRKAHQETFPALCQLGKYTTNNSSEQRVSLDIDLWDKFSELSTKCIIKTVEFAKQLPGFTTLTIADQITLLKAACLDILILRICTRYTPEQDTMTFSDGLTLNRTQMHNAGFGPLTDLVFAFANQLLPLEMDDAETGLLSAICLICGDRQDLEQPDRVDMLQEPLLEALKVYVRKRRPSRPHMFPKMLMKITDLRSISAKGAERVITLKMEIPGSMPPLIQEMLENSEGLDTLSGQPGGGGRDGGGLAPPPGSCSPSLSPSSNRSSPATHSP

In assay [7] the target is Transcription factor E2F1 (Homo sapiens) (UniProt Q01094). The assay can be described thus: ATG_E2F_CIS: Attagene CIS-FACTORIAL HepG2 Assay for human E2F Transcription Factor 1 (AID 2282935). The settings on record: HepG2 Attagene cis-reporter, E2F reporter RNA transcripts; actives raise or lower the signal. In outline: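 Transient MRTU transfection of HepG2; 24 h compound exposure; RNA → oligo(dT) RT → PCR → FAM label → HpaI cut → CE fluorescence. Gain/loss of signal fit against DMSO.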
Sequence of Transcription factor E2F1 (Homo sapiens) (Q01094 whole entry, looked up): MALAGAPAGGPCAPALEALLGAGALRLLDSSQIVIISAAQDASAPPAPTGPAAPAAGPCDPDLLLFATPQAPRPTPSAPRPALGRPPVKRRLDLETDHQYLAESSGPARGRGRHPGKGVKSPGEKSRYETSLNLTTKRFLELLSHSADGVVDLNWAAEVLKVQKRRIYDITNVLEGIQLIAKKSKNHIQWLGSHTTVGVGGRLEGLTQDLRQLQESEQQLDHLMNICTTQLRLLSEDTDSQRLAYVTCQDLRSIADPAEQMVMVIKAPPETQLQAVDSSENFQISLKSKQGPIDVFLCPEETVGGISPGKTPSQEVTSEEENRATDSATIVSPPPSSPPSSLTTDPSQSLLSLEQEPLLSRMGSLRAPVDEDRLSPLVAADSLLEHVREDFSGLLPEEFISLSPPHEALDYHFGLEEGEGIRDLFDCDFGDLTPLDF

Assay [8] in a line: ATG_E_Box_CIS: Attagene CIS-FACTORIAL HepG2 Assay for human Enhancer Box (E-box) (AID 2282936). The settings on record: HepG2 E-box cis-reporter transcription, actives raise or lower the signal. In outline:
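Transiently transfected HepG2, endogenous TF-driven reporters, 24 h dosing. Readout: RT-PCR plus capillary electrophoresis of fluorescent reporter fragments. Gain or loss of signal fitted bidirectionally against DMSO baseline.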

Assay [9] can be described thus: ATG_M_61_CIS: Attagene CIS-FACTORIAL HepG2 Assay for M61 Transcription Factor (Internal Marker) (AID 2282937). The settings on record: HepG2 Attagene CIS-FACTORIAL M61 internal marker reporter; actives raise or lower the signal. In outline: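 Background-control endpoint: HepG2 cells with cis-regulated reporter constructs, 24 h exposure, reporter mRNA detected via fluorescent primer extension and capillary electrophoresis; values from bidirectional fitting with DMSO baseline.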

Assay [10] in a line: ATG_EGR_CIS: Attagene CIS-FACTORIAL HepG2 Assay for human Early Growth Response 1 (EGR1) (AID 2282938). The settings on record: HepG2 Attagene CIS-FACTORIAL EGR reporter mRNA; actives raise or lower the signal. In a few lines:
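Endpoint derived by bidirectional fitting versus DMSO vehicle. Method: cis-promoter reporter units transfected into HepG2, 24 h dosing, RNA isolation, RT-PCR with 6-FAM primer extension and HpaI digestion, then capillary electrophoresis fluorescence detection.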

A short description of assay [11]: ATG_M_19_CIS: Attagene CIS-FACTORIAL HepG2 Assay for M19 Transcription Factor (Internal Marker) (AID 2282939). The settings on record: HepG2 Attagene CIS-FACTORIAL M19 internal marker reporter; actives raise or lower the signal. In a few lines: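 HepG2 cells transiently transfected with cis-regulated multiple reporter transcription units were dosed for 24 h; reporter mRNA was quantified by RT-PCR, 6-FAM primer-extension labelling, HpaI digestion and capillary electrophoresis, with bidirectional fitting against DMSO baseline.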

Assay [12] is described as follows: ATG_ERE_CIS: Attagene CIS-FACTORIAL HepG2 Assay for Estrogen Response Element (ERE) (AID 2282940). The note with it: HepG2 ERE cis-reporter, Attagene RNA transcript; actives raise or lower the signal. In outline:
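HepG2 cells transiently transfected with cis-promoter-driven multiplexed reporter transcription units report endogenous TF activity. After 24 h compound exposure, reporter mRNA is quantified by RT-PCR with capillary electrophoresis fluorescence; bidirectional fitting versus DMSO baseline.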

Assay [13] in a line: ATG_Ets_CIS: Attagene CIS-FACTORIAL HepG2 Assay for human Erythroblast Transformation Specific (ETS) (AID 2282941). The note with it: HepG2 ETS cis-reporter transcription, actives raise or lower the signal. In a few lines:
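Endogenous transcription factor activity read as reporter mRNA via RT-PCR and capillary electrophoresis, with gain or loss fitted bidirectionally against DMSO. Human HepG2 liver cells, transiently transfected CIS reporter constructs, 24 h exposure.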

Assay [14] addresses Hepatocyte nuclear factor 3-beta (Homo sapiens) (UniProt Q9Y261). The assay can be described thus: ATG_FoxA2_CIS: Attagene CIS-FACTORIAL HepG2 Assay for human Forkhead box A2 (FOXA2) (AID 2282942). The note with it: HepG2 cis-reporter transcription factor activity, 24 h; actives raise or lower the signal. In outline: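 Measured: reporter mRNA induction or loss in HepG2 transiently carrying multiple cis-regulated reporter units, 24 h after dosing. Quantified by RT-PCR plus capillary electrophoresis, normalised to DMSO.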

Assay [15] can be described thus: ATG_FoxO_CIS: Attagene CIS-FACTORIAL HepG2 Assay for human Forkhead box O (FoxO) (AID 2282943). The settings on record: HepG2 Attagene cis-reporter, FoxO element, mRNA; actives raise or lower the signal. In a few lines:
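Read-out: fluorescence of 6-FAM-labelled reporter cDNA fragments resolved by capillary electrophoresis. Transiently transfected HepG2 cells were dosed for 24 h; activity fitted in both directions relative to DMSO controls.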

Assay [16] in a line: ATG_GATA_CIS: Attagene CIS-FACTORIAL HepG2 Assay for human GATA Binding Protein (AID 2282944). The note with it: HepG2 GATA cis-element reporter, Attagene multiplex mRNA; actives raise or lower the signal. In a few lines: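 HepG2 cells transiently transfected with multiplexed cis-element reporter units reflecting endogenous transcription factor activity; reporter mRNA measured after 24 h dosing by RT-PCR, 6-FAM labeling, HpaI digestion and capillary electrophoresis. Bidirectional fitting versus DMSO baseline.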

The nature of assay [17]: ATG_GLI_CIS: Attagene CIS-FACTORIAL HepG2 Assay for human Zinc Finger Protein GLI1 (AID 2282945). The note with it: HepG2, Attagene cis-factorial reporter mRNA, GLI element; actives raise or lower the signal. In a few lines:
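Transiently transfected HepG2 cells report endogenous transcription factor activity via cis-element-driven reporter units. After 24 h compound exposure, reporter mRNA was measured by RT-PCR with capillary electrophoresis; bidirectional fitting against DMSO baseline.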

Assay [18] is described as follows: ATG_AP_1_CIS: Attagene CIS-FACTORIAL HepG2 Assay for human Activator Protein 1 (AP-1) (AID 2282931). The settings on record: HepG2 Attagene cis-factorial AP-1 reporter mRNA; actives raise or lower the signal. In outline: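 Cis-regulated reporter units transiently expressed in HepG2 report endogenous transcription-factor activity. Signal: reporter mRNA at 24 h, via RT-PCR and fluorescent capillary electrophoresis. Endpoint derived by bidirectional fitting, DMSO as negative control.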

A short description of assay [19]: ATG_DR4_LXR_CIS: Attagene CIS-FACTORIAL HepG2 Assay for human Liver X Receptor (LXR), DR4 submotif (AID 2282929). The note with it: HepG2 Attagene DR4 cis-reporter, mRNA transcription; actives raise or lower the signal. In outline: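 DR4 cis-reporter in HepG2, 24 h exposure. Detection: RT-PCR, 6-FAM labelling, CE fragment analysis. Endpoint fitted bidirectionally, DMSO = baseline.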

Assay [20] can be described thus: ATG_BRE_CIS: Attagene CIS-FACTORIAL HepG2 Assay for human Bone Morphogenetic Protein (BMP) Response Element (BRE) (AID 2282933). The settings on record: HepG2 BMP response element reporter, Attagene transcription factor profiling; actives raise or lower the signal. In outline: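 HepG2 cells transiently transfected with multiplexed cis-element reporter units were dosed with chemical for 24 h. Reporter mRNA was measured by RT-PCR with fluorescent labelling, HpaI digestion and capillary electrophoresis; bidirectional fitting relative to DMSO.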

Sequence of CCAAT/enhancer-binding protein beta (Homo sapiens) (P17676 whole entry, looked up): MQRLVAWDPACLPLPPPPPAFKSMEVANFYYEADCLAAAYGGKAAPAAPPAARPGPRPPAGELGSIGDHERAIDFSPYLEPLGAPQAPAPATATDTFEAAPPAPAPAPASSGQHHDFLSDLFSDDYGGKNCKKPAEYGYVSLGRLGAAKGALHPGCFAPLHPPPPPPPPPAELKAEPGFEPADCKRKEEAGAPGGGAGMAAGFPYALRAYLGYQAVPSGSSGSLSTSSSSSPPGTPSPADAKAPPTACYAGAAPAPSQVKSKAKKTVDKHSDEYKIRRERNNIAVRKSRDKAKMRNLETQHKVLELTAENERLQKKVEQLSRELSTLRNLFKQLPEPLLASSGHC
Sequence of Hepatocyte nuclear factor 3-beta (Homo sapiens) (Q9Y261 whole entry, looked up): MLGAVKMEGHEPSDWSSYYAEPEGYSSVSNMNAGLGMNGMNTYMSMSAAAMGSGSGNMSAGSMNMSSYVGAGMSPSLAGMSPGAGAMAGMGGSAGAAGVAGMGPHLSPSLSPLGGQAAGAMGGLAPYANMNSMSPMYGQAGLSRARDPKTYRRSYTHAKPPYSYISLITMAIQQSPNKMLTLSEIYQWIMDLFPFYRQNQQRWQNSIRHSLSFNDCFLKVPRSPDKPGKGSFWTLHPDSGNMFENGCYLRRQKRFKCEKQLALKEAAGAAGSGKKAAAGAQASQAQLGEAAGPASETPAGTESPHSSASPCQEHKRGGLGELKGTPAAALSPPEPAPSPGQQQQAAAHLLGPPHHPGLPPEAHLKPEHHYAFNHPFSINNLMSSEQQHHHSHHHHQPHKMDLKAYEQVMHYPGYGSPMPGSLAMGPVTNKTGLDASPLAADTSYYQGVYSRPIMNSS
Sequence of Aryl hydrocarbon receptor (Homo sapiens) (P35869 whole entry, looked up): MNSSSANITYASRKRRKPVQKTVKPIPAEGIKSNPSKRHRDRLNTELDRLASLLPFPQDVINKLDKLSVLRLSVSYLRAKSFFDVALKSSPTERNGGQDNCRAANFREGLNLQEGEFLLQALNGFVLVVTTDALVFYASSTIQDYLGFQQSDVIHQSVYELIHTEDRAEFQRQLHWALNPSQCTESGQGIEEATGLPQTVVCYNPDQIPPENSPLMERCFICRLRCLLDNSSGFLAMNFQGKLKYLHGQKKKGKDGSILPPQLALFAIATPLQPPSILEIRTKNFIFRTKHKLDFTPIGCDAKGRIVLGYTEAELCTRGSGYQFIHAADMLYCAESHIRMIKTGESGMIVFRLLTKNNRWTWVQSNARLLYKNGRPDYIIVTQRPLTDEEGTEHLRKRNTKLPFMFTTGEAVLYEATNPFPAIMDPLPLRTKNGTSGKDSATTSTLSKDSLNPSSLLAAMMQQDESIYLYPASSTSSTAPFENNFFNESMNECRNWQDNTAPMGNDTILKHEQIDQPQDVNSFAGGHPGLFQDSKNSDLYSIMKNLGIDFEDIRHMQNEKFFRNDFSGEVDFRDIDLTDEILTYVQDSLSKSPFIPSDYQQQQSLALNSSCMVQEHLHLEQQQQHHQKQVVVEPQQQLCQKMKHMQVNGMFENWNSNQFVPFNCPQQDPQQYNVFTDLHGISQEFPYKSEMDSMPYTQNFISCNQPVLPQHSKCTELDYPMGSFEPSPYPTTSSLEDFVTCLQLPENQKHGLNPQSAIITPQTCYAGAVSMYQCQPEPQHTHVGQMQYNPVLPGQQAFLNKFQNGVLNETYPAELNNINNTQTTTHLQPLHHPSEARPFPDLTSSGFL

For `CC(C)CCCCCCc1ccc(OCCOCCO)cc1`, the call in assay [1], in assay [2], in assay [3], in assay [4], in assay [5] and in [6] was inactive. The result in assay [7], in assay [8], in assay [9], in assay [10], in assay [11] and in [12] was inactive. In addition, the outcome in assay [13], in [14], in assay [15], in [16] and in assay [17] was inactive.

On to `C=Cc1ccc(C(C)(C)C)cc1`, for which the result in assay [1], in [2], in assay [3], in [4], in [18] and in [5] was inactive. The compound was called inactive in [7], in assay [8], in [9], in [10], in [11] and in assay [13]. The compound was classed as inactive in assay [14], in assay [16] and in [17]. Besides, in assay [6], the AC50 (commonly the concentration giving half of the maximal activity seen) is 76.1 µM (active).

As for `COC(=O)c1ccc(C)cc1C1=NC(C)(C(C)C)C(=O)N1` (stereo unspecified) (tested in a mixture with another compound), the call in [1], in assay [2], in [19], in assay [4], in assay [18] and in assay [5] was inactive. Further, the call in assay [20], in assay [6], in [7], in assay [8], in assay [9] and in [10] was inactive. For the same compound, the compound was called inactive in [11], in assay [13], in assay [14], in assay [15], in assay [16] and in assay [17].

With `CN(C)C(=S)SC(=S)N(C)C`, the compound was called inactive in assay [1], in [2], in assay [19], in [4], in assay [18] and in assay [5]. Also, the compound was called inactive in assay [20], in [6], in [7], in [8], in assay [9] and in assay [11]. Further, the compound was classed as inactive in assay [13], in assay [14], in assay [15], in [16] and in [17].

Take `O=C1OC(=O)c2c(Br)c(Br)c(Br)c(Br)c21`: the compound was called inactive in [1], in assay [2], in [19], in assay [4], in [18] and in assay [5]. Besides, the compound was classed as inactive in assay [20], in assay [6], in [7], in [8], in [9] and in assay [10]. Besides, the compound was called inactive in assay [11], in assay [13], in assay [14], in assay [16] and in assay [17]. For the same compound, in assay [15], the concentration at half-maximal activity (AC50) is 165 µM (active).

`CC(=O)c1c(C)c([N+](=O)[O-])c(C(C)(C)C)c([N+](=O)[O-])c1C`: the outcome in assay [1], in [2], in [3], in assay [4], in assay [18] and in assay [5] was inactive. In addition, the outcome in assay [7], in assay [8], in assay [9], in assay [10], in assay [11] and in assay [13] was inactive. The outcome in assay [14], in [15], in [16] and in assay [17] was inactive. For the same compound, the AC50 in assay [6] was 1.6 µM (active).

With `CCCCCc1ccco1`, the compound was classed as inactive in assay [1], in [2], in [3], in [4], in assay [5] and in [20]. The call in assay [6], in assay [7], in [8], in assay [9], in assay [11] and in assay [13] was inactive. Moreover, the outcome in assay [14], in [16] and in [17] was inactive. Besides, the AC50 in [18] was 90.9 µM (active).

With `COCCc1ccc(OCC(O)CNC(C)C)cc1` (stereo unspecified), the call in assay [1], in assay [2], in [3], in assay [4], in assay [18] and in assay [5] was inactive. The outcome in [6], in assay [7], in [8], in assay [9], in assay [10] and in assay [11] was inactive. Moreover, the compound was called inactive in [13], in assay [14], in assay [15], in assay [16] and in assay [17].
